Compounds without any hit were thinned out: in the full panel of roughly 79,000, 15% have a hit. Calls of active or inactive are those of the source. Rule as the data show it: active = growth inhibition above about 70%; inactive = the rest.
Legend:
[1] = NCI Yeast Anticancer Drug Screen. Data for the rad50 strain (AID 155);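 also: 0% = growth of vehicle-only cultures of the same strain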; details: S. cerevisiae rad50 strain growth inhibition, hits give high values
How it was run: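 Yeast carrying a defined DNA repair defect were exposed to test compounds, and growth was compared with vehicle-treated controls to give percent inhibition.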

[2] = NCI Yeast Anticancer Drug Screen. Data for the mec2-1 strain (AID 157); details: S. cerevisiae mec2-1 strain, hits give high values
How it was run: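 Growth inhibition is read against vehicle-treated controls after compound exposure of the mec2-1 yeast strain, which is defective in DNA damage repair or cell cycle control.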

[3] = NCI Yeast Anticancer Drug Screen. Data for the sgs1 mgt1 strain (AID 161);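 also: 0% = growth of cultures given vehicle only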; details: S. cerevisiae sgs1 mgt1 strain, hits give high values
How it was run: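 Yeast cells carrying a defined DNA-repair defect were exposed to test compounds. Growth inhibition was measured relative to vehicle-treated controls.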

[4] = NCI Yeast Anticancer Drug Screen. Data for the cln2 rad14 strain (AID 165);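 also: 0% = growth equal to vehicle treated cultures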; details: S. cerevisiae cln2 rad14 strain, hits give high values
How it was run: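 Growth inhibition, relative to vehicle-treated controls, is the read-out. The test organism is a yeast strain with defined genetic alterations, cln2 rad14.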

[5] = NCI Yeast Anticancer Drug Screen. Data for the bub3 strain (AID 167); details: S. cerevisiae bub3 mutant strain, hits give high values
How it was run: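 Compounds were applied to a genetically altered yeast strain carrying a cell-cycle control defect. Growth inhibition was scored against vehicle-treated controls.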

[6] = NCI Yeast Anticancer Drug Screen. Data for the mlh1 rad18 strain (AID 175); details: S. cerevisiae mlh1 rad18 strain growth inhibition, hits give high values
How it was run: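 Cells of a genetically altered yeast strain, deficient in DNA damage repair, were treated with compound. Their growth was then compared with that of vehicle-treated cultures to give inhibition.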

[7] = at 5.0 µM (retest, dose inferred, filed as 0.5)
[8] = at 50.0 µM (retest, dose inferred, filed as 5.0)

Measured: growth inhibition

NC(Cc1ccnnc1)C(=O)O (stereo not given)
inactive: [1]; [7] -10% | [1]; [8] -5% | [1]; at 50.0 µM -8.6% | [2]; [7] 10% | [2]; [8] -7% | [2]; at 50.0 µM -36.4% | [3]; [7] -7% | [3]; [8] -10% | [3]; at 50.0 µM -36.2% | [4]; [7] -7% | [4]; [8] -11% | [4]; at 50.0 µM 29.1% | [5]; [7] -13% | [5]; [8] -9% | [5]; at 50.0 µM -22.9% | [6]; [7] -16% | [6]; [8] -17% | [6]; at 50.0 µM -14.9%

COC(=O)C(=O)CC(=O)c1cccc(Cl)c1
inactive: [1]; [7] 16% | [2]; [7] 18% | [3]; [7] 18% | [3]; at 50.0 µM 64.2% | [4]; [7] 6% | [4]; at 50.0 µM 21.8% | [5]; [7] 13% | [6]; [7] 12%
active: [1]; [8] 99% | [1]; at 50.0 µM 74.5% | [2]; [8] 100% | [2]; at 50.0 µM 77% | [3]; [8] 99% | [4]; [8] 99% | [5]; [8] 99% | [5]; at 50.0 µM 82.7% | [6]; [8] 99% | [6]; at 50.0 µM 74.7%

CCCCCCC/C=C/C(=O)OC1C(OC2C(OC(CCCCCCC)CC(=O)OC(CCCCCCC)CC(=O)O)OC(C)C(O)C2O)OC(C)C(O)C1O (stereo not given)
inactive: [1]; [7] -18% | [2]; [7] -37% | [2]; [8] 57% | [3]; [7] -27% | [3]; [8] 62% | [4]; [7] -40% | [4]; [8] 68% | [5]; [7] -42% | [6]; [7] -34%
active: [1]; [8] 70% | [1]; at 50.0 µM 91.5% | [2]; at 50.0 µM 81.8% | [3]; at 50.0 µM 92.7% | [4]; at 50.0 µM 90.1% | [5]; [8] 94% | [5]; at 50.0 µM 90% | [6]; [8] 95% | [6]; at 50.0 µM 89.5%

O=c1c2cnccc2cc2c3ccccc3ccn12
inactive: [1]; [7] 47% | [2]; [7] 12% | [2]; [8] 58% | [2]; at 50.0 µM 41.5% | [3]; [7] 9% | [3]; [8] 64% | [3]; at 50.0 µM 6.75% | [4]; [7] 3% | [4]; [8] 42% | [5]; [7] 5% | [5]; [8] 37% | [5]; at 50.0 µM 2.45% | [6]; [7] 26% | [6]; at 50.0 µM 64%
active: [1]; [8] 93% | [1]; at 50.0 µM 91.8% | [4]; at 50.0 µM 74.8% | [6]; [8] 87%

Cc1cc2nc(CC(=O)c3ccc4ccccc4c3)c(=O)[nH]c2cc1C
active: [1]; at 50.0 µM 94.7% | [2]; at 50.0 µM 81.4% | [3]; at 50.0 µM 88.3% | [4]; at 50.0 µM 80.9% | [5]; at 50.0 µM 89% | [6]; at 50.0 µM 96.7%
inactive: [1]; [7] -43% | [1]; [8] -24% | [2]; [7] -3% | [2]; [8] 9% | [3]; [7] -5% | [3]; [8] -21% | [4]; [7] -17% | [4]; [8] -33% | [5]; [7] 13% | [5]; [8] -19% | [6]; [7] -16% | [6]; [8] -28%

COc1ccc2nc3c([N+](=O)[O-])ccc(NCCCN(C)C)c3c(N)c2c1
active: [1]; [8] 86% | [1]; at 50.0 µM 90.3% | [2]; [8] 70% | [2]; at 50.0 µM 85.7% | [3]; [8] 75% | [3]; at 50.0 µM 92.5% | [5]; [8] 85% | [6]; [8] 95% | [6]; at 50.0 µM 88.6%
inactive: [1]; [7] 6% | [2]; [7] 9% | [3]; [7] 24% | [4]; [7] 16% | [4]; [8] 50% | [4]; at 50.0 µM 34.5% | [5]; [7] -22% | [5]; at 50.0 µM 44.5% | [6]; [7] -14%

COc1ccc(C2=C(Cl)C(=O)N(c3ccc(Cl)cc3)C(=O)C2(Cl)Cl)cc1
inactive: [1]; [7] 12% | [2]; [7] 3% | [3]; [7] 13% | [4]; [7] -10% | [4]; at 50.0 µM 63% | [5]; [7] -3% | [6]; [7] 9%
active: [1]; [8] 95% | [1]; at 50.0 µM 93.2% | [2]; [8] 97% | [2]; at 50.0 µM 98.2% | [3]; [8] 96% | [3]; at 50.0 µM 97.1% | [4]; [8] 91% | [5]; [8] 95% | [5]; at 50.0 µM 93.2% | [6]; [8] 94% | [6]; at 50.0 µM 96%

Cn1c(CN(Cc2nc3ccccc3n2C)Cc2nc3ccccc3n2C)nc2ccccc21
inactive: [1]; [7] 7% | [2]; [7] 2% | [3]; [7] 3% | [3]; at 50.0 µM 69.7% | [4]; [7] 3% | [4]; at 50.0 µM 68.8% | [5]; [7] 4% | [5]; [8] 47% | [5]; at 50.0 µM 56.2% | [6]; [7] 3% | [6]; at 50.0 µM 56%
active: [1]; [8] 73% | [1]; at 50.0 µM 76.7% | [2]; [8] 85% | [2]; at 50.0 µM 87.9% | [3]; [8] 72% | [4]; [8] 89% | [6]; [8] 80%

COc1ccc(N=Nc2ccc3oc(=O)c(C(=O)Nc4ccc(OC)cc4)cc3c2)cc1
inactive: [1]; [7] 24% | [2]; [7] 14% | [3]; [7] 14% | [4]; [7] 26% | [5]; [7] -25% | [6]; [7] 36%
active: [1]; [8] 97% | [1]; at 50.0 µM 94.8% | [2]; [8] 97% | [2]; at 50.0 µM 95.3% | [3]; [8] 98% | [3]; at 50.0 µM 95.5% | [4]; [8] 94% | [4]; at 50.0 µM 94.3% | [5]; [8] 92% | [5]; at 50.0 µM 95.3% | [6]; [8] 97% | [6]; at 50.0 µM 95.1%

CC(C)CCCC(C)C1CCC2(C)C3=CCC4C(C)(CCC(O)C4(C)C)C3=CCC12C (stereo not given)
active: [1]; [8] 83% | [1]; at 50.0 µM 89% | [2]; [8] 94% | [2]; at 50.0 µM 73% | [3]; [8] 95% | [3]; at 50.0 µM 98% | [4]; [8] 84% | [4]; at 50.0 µM 97.7% | [5]; [8] 95% | [5]; at 50.0 µM 93.3% | [6]; [8] 97% | [6]; at 50.0 µM 90.8%
inactive: [1]; [7] 0% | [2]; [7] -18% | [3]; [7] 11% | [4]; [7] -8% | [5]; [7] -6% | [6]; [7] 21%

Reference: PubChem BioAssay (NCI)
